# Assay results as given in ChEMBL document CHEMBL3433997, “St. Jude Leishmania screening dataset” (2016).
# Target: Hexose transporter 1 (Plasmodium falciparum) (UniProt O97467)
# Experiment: ST_JUDE_LEISH: Cytotoxicity at 2uM final concentration against transgenic Leishmania Mexicana promastigotes LmPfHT that are glucose transport deficient and complemented with the Plasmodium falciparum hexose transporter. Activity is measured by DNA content using SYBR green in vitro
# Format: functional
row,Compound,inhibition [%]
1,COc1cc2nc(N3CCC(CNC(=O)c4cccc5cccnc45)CC3)nc(N)c2cc1OC,4.14
2,COC(=O)Nc1cc(C(F)(F)F)ccc1N1CCCC(NS(=O)(=O)c2ccc(C(C)(C)C)cc2)C1 (stereo unspecified),12.2
3,CCN(CC)CCCC(C)Nc1ccnc2ccc(-c3ccccc3)cc12 (stereo unspecified),-0.17
4,COc1ccc2c(C)cc(NCCCN(C)C)nc2c1,-0.64
5,CCc1c[nH]c2c(N3CCCC3=O)cc(C(=O)N[C@@H](Cc3ccccc3)[C@H](O)CNC(C)(C)CCCC(C)C)cc12,9.72
6,CC(C)CNCc1cccc(-c2ccc(CN(CCCN3CCN(C)CC3)C(=O)/C=C/c3ccccc3)cc2)c1,3.29
7,Oc1ccc(-c2nc(-c3ccc4oc5ccc(-c6[nH]c(-c7ccc(O)cc7)nc6-c6ccccc6)cc5c4c3)c(-c3ccccc3)[nH]2)cc1,-1.28
8,COc1ccc(CN2CCC(CNCc3cccc(-c4ccccc4)c3)CC2)cc1,0.46
9,CCCCNCc1ccc(-c2nc(CN(CCCN3CCN(C)CC3)C(=O)Nc3cccc(Cl)c3)cs2)cc1,9.93
10,CCCCCC(NCCCC)c1ccc(OCCOc2ccc(C(CCCCC)NCCCC)cc2)cc1 (stereo unspecified),86
11,CC(C)[C@H](NCC(=O)c1ccccc1)C(=O)O,0.65
12,NC(=O)c1ccccc1Nc1nc(Nc2cccc(N3CCN(CCO)CC3)c2)ncc1Cl,67.3
13,CCc1ccc(C2CCN(CCCCNC(=O)c3ccc(NC(=O)c4ccc(Cl)cc4)cc3)CC2)c(OCCO)c1,2.33
14,Nc1nc2c(ncn2OC[C@H]2COP(=O)(O)CO2)c(=O)[nH]1,0.55
15,Cc1ccc(C(=O)Nc2cc(S(=O)(=O)N3CCCC3)ccc2OCC(F)(F)F)cc1,4.19
16,CCN1CCC(N(Cc2ccc(-c3ccc(C(F)(F)F)cc3)cc2)C(=O)Cn2nc(C)c(=O)cc2SCc2ccc(F)cc2)CC1,0.04
17,O=C(/C=C/c1ccc(Cl)cc1)NCCCCCN1CCC(C(=O)Nc2ccc(Cl)cc2)CC1,0.51
18,Cc1cc(OCC2CCN(c3ncc(C(=O)NC4CC4)cc3Cl)CC2)ccc1F,1.07
19,C=CCC(C)n1ncc2c3c(N)nc(N)nc3ccc21 (stereo unspecified),-0.39
20,COc1ccc(C(=O)C2CC2CN(C)CC(O)c2cc(C)c(OC)cc2C)cc1 (stereo unspecified),7.67
21,C=Cc1ccccc1C1(O)CCN(CCCCNC(=O)c2ccc(-c3ccc(C#N)cc3)cc2)CC1,1.76
22,C=CCc1cccc(OC)c1OCCCON1C(=N)N=C(N)NC1(C)C,0.37
23,CCN(CCCN1CCCCC1)c1cc(C)nc(Nc2ccc(C)cc2C)n1,1.53
24,Clc1ncnc2ncn(Cc3cccc(Br)c3)c12,10.7
25,CC(C)C1C(=O)N(S(C)(=O)=O)C2CCN(C(=O)c3ccc(CN4CCCCC4)c([N+](=O)[O-])c3)C12 (stereo unspecified),4.49
26,CCc1ccc(NC(=O)N(CCCn2ccnc2)Cc2csc(-c3ccc(CNCc4ccccc4)cc3)n2)cc1,2.93
